# Screening data deposited in PubChem BioAssay by National Center for Advancing Translational Sciences (NCATS).
# Rows were chosen to be rich in hits. Some 9.4% of all compounds tested hit in one or more screens of this group.
# ELG1 genotoxic: inducers of genotoxicity in HEK293T ELG1-luciferase cells; HEK293T ELG1-luciferase reporter, luminescence, 16 h; Potency, µM (titrated, usually from 46 µM), usual class: activators; 330,000 tested, 1.3% active; AID 504466; further: nearly all actives have a fitted effect of over 60% in size
#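 Genotoxic stress is detected as increased luminescence from luciferase-tagged ELG1 in HEK293T cells, measured with ONE-Glo after a 16 hr treatment at 37 °C.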
# NPC1 prom act: NPC1 promoter activation. 320,000 tested, 2.4% active. AID 485313. Potency, µM (top dose mostly 9.22 µM), most hits filed as activators. Huh7 NPC1 promoter luciferase reporter, 24 h; further: nearly all actives have a fitted effect of over 60% in size
#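 Cells: Huh7 expressing luciferase under the NPC1 promoter, 1500/well. Seeded 2 h, compound added, incubated 24 h at 37 °C. Luciferase reagent, 10 min ambient, then luminescence.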
# SMN2 splice enh: enhancers of SMN2 splice variant expression. HEK293 SMN2-luciferase splicing reporter, luminescence, 30-36 h. Potency, µM (titrated, usually from 46.1 µM), actives largely listed as activators. 210,000 tested, 2.8% active; further: nearly all actives have a fitted effect of over 55% in size
#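 HEK293 cells carry an SMN2 minigene-luciferase reporter in which exon 7 inclusion puts luciferase in frame. Cells were seeded at 2000 cells/well, attached for 10-12 hours, then exposed to compounds for 30-36 hours at 37C before ONE-Glo luminescence.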
# FLuc counter: firefly luciferase modulation, counter-screen for miR-21 project; P08659; AID 588342; Potency, µM (titrated, usually from 57.5 µM), most hits filed as inhibitors; purified FLuc, Km substrates, luminescence inhibition; 360,000 tested, 6.9% active; further: nearly all actives have a fitted effect of over 55% in size
# Target sequence (P08659 whole entry, looked up): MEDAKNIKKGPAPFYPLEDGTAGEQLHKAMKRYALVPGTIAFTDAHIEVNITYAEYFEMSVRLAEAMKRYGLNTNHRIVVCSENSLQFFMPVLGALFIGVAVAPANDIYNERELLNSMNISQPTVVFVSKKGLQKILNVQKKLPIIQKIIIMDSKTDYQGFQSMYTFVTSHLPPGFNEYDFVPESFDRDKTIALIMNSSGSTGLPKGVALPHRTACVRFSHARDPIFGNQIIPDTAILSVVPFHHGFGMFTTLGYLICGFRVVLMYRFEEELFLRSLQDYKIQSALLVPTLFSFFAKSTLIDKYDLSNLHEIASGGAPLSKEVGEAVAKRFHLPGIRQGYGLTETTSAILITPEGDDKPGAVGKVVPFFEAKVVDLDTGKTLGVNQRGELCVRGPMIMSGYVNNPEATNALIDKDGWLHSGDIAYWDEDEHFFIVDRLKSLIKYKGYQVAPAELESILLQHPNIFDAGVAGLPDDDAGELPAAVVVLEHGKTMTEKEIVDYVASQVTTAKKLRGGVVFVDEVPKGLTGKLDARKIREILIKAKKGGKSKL
#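 Biochemical qHTS of compounds, final roughly 60 µM downward over six points, against 10 nM purified firefly luciferase using Km concentrations of substrates (10 uM D-luciferin, 10 uM ATP) in Tris acetate pH 7.5 buffer; luminescence output.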
# Rab9 promoter act: Rab9 promoter activation | Huh7 Rab9 promoter-luciferase reporter, luminescence, 24 h | Potency, µM (doses to about 9.22 µM), hits mostly activators | 320,000 tested, 2.8% active | AID 485297; further: nearly all actives have a fitted effect of over 60% in size
#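 Measured in stably transfected Huh7 cells bearing a Rab9 promoter–luciferase construct: 24 h compound treatment at 37 °C, followed by luminescence detection.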
# ELG1 repair inh: blocks ELG1-dependent DNA repair in HEK293T cells. HEK293T ELG1-luciferase reporter, luminescence, 16 h; DNA damage induced by 5-fluorouridine. Potency, µM (highest dose often 46.1 µM), actives largely listed as inhibitors. 330,000 tested, 2.3% active. AID 504467; further: nearly all actives have a fitted effect of over 55% in size
#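 DMSO vehicle served as the neutral condition. Each well held 2,000 cells given 5-fluorouridine plus compound; after 16 hr at 37 °C/5% CO2, ONE-Glo was added and luciferase measured 30 min later.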
# A number is an active result; – = inactive; ? = inconclusive; · = not tested or not shown; [ ] = remark or other dose. The call rests on the fitted dose curve; in most records, active means well fitted curve in the direction sought with a large enough effect; inconclusive means small, poorly fitted or top-dose-only effect, or another doubt; inactive means no such curve, though single readings can be large; an effect the other way counts as inactive or inconclusive.
SMILES,ELG1 genotoxic,NPC1 prom act,SMN2 splice enh,FLuc counter,Rab9 promoter act,ELG1 repair inh
CSc1ccccc1C(=O)C1CCCN(C(=O)c2ccc(N3CCOCC3)cc2)C1 (stereo not drawn),–,–,·,–,–,?
O=C(O)/C=C/c1cccc(NS(=O)(=O)c2ccccc2)c1,–,–,–,–,–,–
COc1ccc(C2/C=C\CN(C(=O)OCc3ccccc3)CC(=O)N2Cc2ccc(F)cc2)cc1 (stereo not drawn),–,–,·,–,–,–
CNC(=O)c1ccc(-c2ccc(OC)cc2)s1,?,1.3µM,18µM,6.7µM,–,?
CCCn1c(=O)n(-c2ccccc2)c(=O)c2sc3ccccc3c21,·,·,–,–,·,·
Cc1cc(C)n(-c2nc3cc(Cl)ccc3nc2N2CCN(c3ccccc3F)CC2)n1,·,·,·,–,·,·
O=C(c1ccc2c(c1)OCCO2)N(Cc1cccnc1)c1nc2c(F)cccc2s1,·,·,·,16.9µM,·,·
CCOc1ccc2nc3sc(C(=O)N4CCN(C)CC4)c(N)c3cc2c1,?,–,–,10.7µM,–,?
CCn1cc(C(=O)N(C)c2ccc(OC)cc2OC)c2cc(OC)c(OC)cc2c1=O,–,–,·,–,–,15µM
CCCc1cc2c(cc1NC(=O)c1ccco1)OCO2,–,–,–,–,–,–
Cc1cc(Cl)ccc1OCC(=O)NNC(=O)C1CCN(c2ncnc3sc(C)c(C)c23)CC1,–,–,·,–,–,?
Cc1ccc2cc(NC(=O)c3cccc(F)c3)ccc2n1,2.6µM,0.63µM,·,2.7µM,0.56µM,?
CCCCCCCCC/C=C/CC1CC(=O)OC1=O (stereo not drawn),·,·,–,·,·,·
O=C(N/N=C/c1cccc(F)c1)c1csc2c1CCCC2,?,1µM,14µM,4.8µM,1.3µM,?
O=c1c2c(nc3c(-c4ccc(Cl)cc4)c[nH]n13)CCCC2,–,–,–,–,–,10µM
COCC1CCN(Cc2cn[nH]c2-c2cc(OC)c(OC)c(OC)c2)CC1,–,–,·,?,–,?
CCOC(=O)c1cnc2c(N=Nc3ccccc3)c(N)nn2c1N,?,1.12µM,15.8µM,0.953µM,1.12µM,?
Cc1ccc(-n2ncc(C(=O)NCCc3c[nH]c4ccccc34)c2C2CCN(C(=O)OC(C)(C)C)CC2)cc1C,·,·,–,–,·,·
C/C(=N\NC(=O)c1ccccc1C)c1cccc([N+](=O)[O-])c1,–,–,–,?,–,?
CCOc1ccc2nc(N3CCN(C(=O)c4ccc5c(c4)CCCC5)CC3)sc2c1,·,·,·,–,·,·
Nc1ccccc1C(=O)NNc1c2ccccc2nc2ccccc12,–,–,·,19µM,–,?
Cn1c(=O)c2c(nc(CN3CCN(Cc4ccccc4)CC3)n2Cc2ccccc2)n(C)c1=O,–,–,–,–,–,?
COc1cc(NC(=O)CCc2c(C)nc3nc(-c4cc(OC)cc(OC)c4)nn3c2C)cc(OC)c1,·,·,–,–,·,·
CCC(=O)Nc1ccc(C(=O)Nc2ccc(Br)cc2F)cc1,–,–,·,–,–,–
O=C(Nc1ccc(NC(=O)C2CCCCC2)cn1)c1ccco1,0.65µM,0.71µM,·,1.7µM,0.45µM,?
SMILES,ELG1 genotoxic,NPC1 prom act,SMN2 splice enh,FLuc counter,Rab9 promoter act,ELG1 repair inh
CCCCn1c(=O)[nH]c(=O)c2c1nc(Cn1ncc(Cl)c(Cl)c1=O)n2CCC,–,–,·,–,–,23µM
COc1cccc(NC(=O)c2ccc(CN3CCOCC3)cc2)c1,–,4µM,?,11µM,3.2µM,?
O=C(CSc1nc2ccccc2nc1SCC(=O)N1CCOCC1)N1CCOCC1,–,–,–,–,–,–
Cn1cccc1/C=N/NC(=O)c1cccnc1,–,–,–,?,–,–
CC(C)C(=O)Nc1ccc(NC(=O)c2cccs2)cn1,18µM,?,–,?,?,?
Cc1[nH]nc(-c2ccc(O)cc2O)c1-c1nc2ccccc2s1,–,–,–,–,–,–
CC(O)/C=C/c1ccc2ccccc2n1 (stereo not drawn),–,–,15.8µM,16.9µM,–,–
COc1cc([N+](=O)[O-])ccc1NC(=O)NCC1CCN(Cc2ccc(Cl)cc2)CC1,–,–,·,–,–[1.84 µM],23µM
C=CCN=C1S/C(=C\N(C)C)C(=O)N1S(=O)(=O)c1ccc(C)cc1,–,·,·,·,·,2.1µM
Brc1ccc(Cn2c(-c3ccc(Br)o3)nc3ccccc32)o1,–,–,–,19µM,–,–
CSc1nnc(-c2ccccc2SC)o1,–,–,–,–,–,–
COc1cccc(NC(=O)CN(C)C(=O)c2ccccc2Sc2ccccc2C#N)c1,–,–,·,–,–,?
Cc1ccc(C2(C)NC(=O)N(CC(=O)Nc3ccc(-c4nc5ccc(C)cc5s4)cc3)C2=O)cc1 (stereo not drawn),?,1.78µM,·,2.39µM,?,?
CC(C)(C)c1ccc(C(=O)Nc2onc3c2CCCC3)cc1,·,·,11µM,0.34µM,·,·
CN1CCc2cc3c(c4c2[C@H]1[C@H](O)c1ccccc1-4)OCO3,–,–,–,–,–,–
Oc1ccccc1CNc1ccc2c(c1)OCCO2,?,–,·,12µM,3.5µM,?
CC(C)=CC(=O)Nc1ccc(Cl)cc1,?,1.58µM,14.1µM,10.7µM,1.41µM,?
O=C(c1cc2c(s1)-c1ccccc1S(=O)(=O)C2)N1CCN(Cc2ccccc2)CC1,–,–,–,?,–,13µM
COc1ccc([C@]23Cc4cc(OC)c(OC)cc4C(O2)C2=C(CC(C)(C)CC2=O)O3)cc1,·,–[1.84 µM],·,–[11.5 µM],–[1.84 µM],·
O=C(Nc1nc2c(Cl)cccc2s1)c1ccc(Br)o1,–,–,·,?,–,–
COc1ccc(-c2cc(C(=O)Nc3ccc(O)cc3)c3ccccc3n2)cc1OC,–,–,·,5.4µM,–,?
CN=C1S/C(=C\c2ccc(N3CCOCC3)c(F)c2)C(=O)N1C,?,–,–,?,–,–
Cc1ccc(S(=O)(=O)/N=C(\CCl)N2CCOCC2)cc1,–,–,–,–,–,15µM
Cc1ccc(Nc2ccc(NCc3ccccc3)nn2)cc1C,?,–,?,17µM,–,?
CCC(=O)Nc1cccc(NC(=O)c2ccc3c(c2)OCO3)c1,–,–,?,15µM,–,?
SMILES,ELG1 genotoxic,NPC1 prom act,SMN2 splice enh,FLuc counter,Rab9 promoter act,ELG1 repair inh
COc1ccc(NC(=O)c2nc(SCc3ccccc3F)ncc2Cl)cc1,·,·,–,–,·,·
O=C(O)c1ccccc1-c1ccccc1C(=O)Nc1ccc2c(c1)CCC2,–,–,·,–,–,–
O=C(CSc1nnc(-c2ccccc2F)o1)N1CCc2ccccc21,·,·,–,–,·,·
COc1ccc(OCC(=O)N(Cc2cccc(OC)c2)C2CCS(=O)(=O)C2)cc1 (stereo not drawn),·,·,–,–,·,·
COc1ccc(-c2cc(O)cc(O)c2)cc1,6.51µM,?,?,6.75µM,?,?
CCC(=NCCc1c(C)[nH]c2ccccc12)C1=C(O)CC(c2ccccc2)CC1=O (stereo not drawn),–,–,–[1.84 µM],–,–,8.2µM
COc1ccc(N/C=C2\CCc3ccccc3C2=O)cc1,?,0.25µM,·,0.054µM,0.1µM,?
COc1ccc(C(=O)Nc2cc(C)c(O)c(-c3nc4ccccc4s3)c2)cc1OC,·,·,–,0.675µM,·,·
